Test results as given in PubChem BioAssay (Tox21).
Inconclusive results are not listed. A number with no mark means an inactive call. Calls come from the whole dose curve.

assay: qHTS assay for small molecule agonists of the p53 signaling pathway - cell viability (AID 651633); conditions: p53RE-bla HCT-116 viability, ATP luminescence, 16 h; series mostly up to 83.3 µM; activity change, negative = cytotoxicity: at the top concentration;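 note: p53RE-bla HCT reporter cells with a stable beta-lactamase p53 reporter; nearly all actives have a fitted effect of over 30% in size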
Source text: National Center for Advancing Translational Sciences [NCATS]
NIH Chemical Genomics Center [NCGC]
U.S. Environmental Protection Agency [EPA]
National Institutes of Environmental Health Sciences [NIEHS]
National Toxicology Program [NTP]
U.S. Food and Drug Administration [FDA]
p53, a tumor suppressor protein, is activated following cellular insult, including DNA damage and other cellular stresses. The activation of p53 regulates cell fate by inducing DNA repair, cell cycle arrest, apoptosis, or cellular senescence. The activation of p53, therefore, is a good indicator of DNA damage and other cellular stresses. […] The activation of the reporter gene under culture conditions can be detected by fluorescence intensity. This cell line was used to screen the Tox21 compound library in a 1536-well plate format and to identify agonists that activate the p53 signaling pathway.
Tox21 Assay Protocol Summary:
The p53RE-bla cells were dispensed at 4,000 cells/5 ul/well in 1536-well black wall/clear bottom plates using a Multidrop dispenser. After the assay plates were incubated at a 37 C/5% CO2 incubator for 5 hours, 23 nL of compounds dissolved in DMSO, positive controls or DMSO only was transferred to the assay plate by a pin tool. The plates were incubated at 37 C for 16 hours. After 1 uL of LiveBLAzerTM B/G FRET substrate was added using a Flying Reagent Dispenser, the plates were incubated at room temperature for 2 hours, and fluorescence intensity was measured by an Envision plate reader.
For cell viability readout that measures cytotoxicity, 4 ul/well of CellTiter-Glo reagent was added into the assay plates using a Flying Reagent Dispenser. After 30 min incubation at room temperature, the luminescence intensity in the plates was measured using a ViewLux plate reader.
% is set by controls: 0 for no effect and ±100 for the full control effect.

**Q.** Which “activity change, negative = cytotoxicity” value does the source give for `CNCCc1ccccn1` here?
**A.** Its value is -17.6% [at 39.1 µM].

**Q.** With `O=S(=O)(O)CC(O)CCl` (stereo not given) as the molecule, how does the “activity change, negative = cytotoxicity” value read?
**A.** Its value is -12%.

**Q.** For `CC(C)(C)C(=O)NCCCC(=O)O`, which “activity change, negative = cytotoxicity” value is on record?
**A.** The value was 12.4%.

**Q.** With `CCCCCCCCCCCCCCCCN(C)C` as the molecule, how does the activity change, negative = cytotoxicity read?
**A.** Its activity change, negative = cytotoxicity is 8.53% [at 8.08 µM].

**Q.** With `CCCCCCCCS(=O)(=O)O` as the molecule, how does the “activity change, negative = cytotoxicity” value read?
**A.** Its value is -7.16% [at 95.3 µM].

**Q.** For `CCCC(=O)CC`, which “activity change, negative = cytotoxicity” value is on record?
**A.** The value was -5.48% [at 95.3 µM].

**Q.** Which “activity change, negative = cytotoxicity” value does the source give for `Cc1cccc(N)n1` here?
**A.** The value was 8.54% [at 95.3 µM].

**Q.** With `CN(C)c1ccncc1` as the molecule, how does the “activity change, negative = cytotoxicity” value read?
**A.** The value was 7.38%.

**Q.** For `Cc1nc2ccc(Cl)cc2[nH]1`, which “activity change, negative = cytotoxicity” value is on record?
**A.** Its value is 7.93%.

**Q.** With `CC(C)OCCO` as the molecule, how does the “activity change, negative = cytotoxicity” value read?
**A.** Its value is -11.8%.

**Q.** Which “activity change, negative = cytotoxicity” value does the source give for `CC1(C)CC(N)CC(C)(C)N1` here?
**A.** The value was 19.2%.

**Q.** With `CC(C)(C)C(=O)CC(=O)C(C)(C)C` as the molecule, how does the “activity change, negative = cytotoxicity” value read?
**A.** Its value is 19.6% [at 95.3 µM].

**Q.** Which “activity change, negative = cytotoxicity” value does the source give for `CC[N+](C)(CC)CC` here?
**A.** The value was 8.76%.

**Q.** For `C[C@@H]1CC[C@@]2(OC1)O[C@H]1C[C@H]3[C@@H]4CC[C@H]5C[C@@H](O)CC[C@]5(C)[C@H]4CC(=O)[C@]3(C)[C@H]1[C@@H]2C`, which “activity change, negative = cytotoxicity” value is on record?
**A.** The value was 20.2% [at 39.1 µM].

**Q.** Which “activity change, negative = cytotoxicity” value does the source give for `CCCCCCCCCCCCCCBr` here?
**A.** Its value is -8.47% [at 95.3 µM].

**Q.** Which “activity change, negative = cytotoxicity” value does the source give for `CCCCCCCCCCCCCCCC/C=C/C1CC(=O)OC1=O` (stereo not given) here?
**A.** Its value is 15.1%.

**Q.** Which “activity change, negative = cytotoxicity” value does the source give for `O=C[C@@H](O)[C@H](O)[C@H](O)CO` here?
**A.** Its value is 17.6%.

**Q.** With `CC(C)(C)NCC(O)COc1cccc2c1CCC(=O)N2` (stereo not given) as the molecule, how does the “activity change, negative = cytotoxicity” value read?
**A.** Its value is 9.83% [at 39.1 µM].

**Q.** With `COc1cc(C(=O)NC2CCCNC2)cc(OC)c1OC` (stereo not given) as the molecule, how does the “activity change, negative = cytotoxicity” value read?
**A.** Its value is -7.01%.

**Q.** Which “activity change, negative = cytotoxicity” value does the source give for `CN(C)CCc1c[nH]c2ccc(CS(=O)(=O)N3CCCC3)cc12` here?
**A.** The value was -13.4%.

**Q.** For `Cc1ccccc1OCC(=O)O`, which “activity change, negative = cytotoxicity” value is on record?
**A.** The value was -8.53%.

**Q.** Which “activity change, negative = cytotoxicity” value does the source give for `C=C(C)C(=O)OCCCC` here?
**A.** Its value is 17.6% [at 95.3 µM].

**Q.** For `COC(=O)/C=C(\C)CCC=C(C)C`, which “activity change, negative = cytotoxicity” value is on record?
**A.** Its value is -15.7%.

**Q.** With `CSC(=O)c1cccc2nnsc12` as the molecule, how does the “activity change, negative = cytotoxicity” value read?
**A.** The value was -5.61%.

**Q.** For `C[n+]1ccccc1/C=N/O`, which “activity change, negative = cytotoxicity” value is on record?
**A.** The value was 10.2% [at 39.1 µM].

**Q.** Which “activity change, negative = cytotoxicity” value does the source give for `O=CN1CCCCC1` here?
**A.** Its value is -13%.

**Q.** With `C=CC(=O)OCC[N+](C)(C)C` as the molecule, how does the “activity change, negative = cytotoxicity” value read?
**A.** Its value is -5.92% [at 95.3 µM].

**Q.** With `C/C(Cl)=C/CCl` as the molecule, how does the “activity change, negative = cytotoxicity” value read?
**A.** Its value is -12.7% [at 95.3 µM].

**Q.** Which “activity change, negative = cytotoxicity” value does the source give for `Cc1ccc(O)c(C(=O)c2ccccc2)c1` here?
**A.** The value was -4.58% [at 95.3 µM].

**Q.** With `CC(C)c1cc(C(C)C)cc(C(C)C)c1` as the molecule, how does the “activity change, negative = cytotoxicity” value read?
**A.** The value was 12.6%.

**Q.** For `CCCCCCCC(=O)N(C)C`, which “activity change, negative = cytotoxicity” value is on record?
**A.** Its value is 10.8%.

**Q.** For `C=COCCCCO`, which “activity change, negative = cytotoxicity” value is on record?
**A.** The value was -4.47%.

**Q.** Which “activity change, negative = cytotoxicity” value does the source give for `CCCC[O][Al]([O]CCCC)[O]CCCC` here?
**A.** Its value is 16.4%.

**Q.** For `BrCCOc1ccccc1`, which “activity change, negative = cytotoxicity” value is on record?
**A.** Its value is 5.39% [at 95.3 µM].

**Q.** For `CCc1ncc(C)[nH]1`, which “activity change, negative = cytotoxicity” value is on record?
**A.** The value was 16.1%.

**Q.** With `Cc1ccccc1C#N` as the molecule, how does the “activity change, negative = cytotoxicity” value read?
**A.** The value was 18.8%.

**Q.** For `CC(=O)OC1CCC(C(C)(C)C)CC1` (stereo not given), which “activity change, negative = cytotoxicity” value is on record?
**A.** Its value is 3.02%.

**Q.** For `C=CCCCCCCCCCCCCCC`, which “activity change, negative = cytotoxicity” value is on record?
**A.** The value was 23.3% [at 39.1 µM].

**Q.** Which “activity change, negative = cytotoxicity” value does the source give for `C[C@@H](CN1CC(=O)NC(=O)C1)N1CC(=O)NC(=O)C1` here?
**A.** The value was -14.4%.

**Q.** With `COc1cc2nc(N3CCN(C(=O)C4CCCO4)CC3)nc(N)c2cc1OC` (stereo not given) as the molecule, how does the “activity change, negative = cytotoxicity” value read?
**A.** Its value is 11.5%.
